In the library only some 0.24% were active in any assay of this set; here they are far more common.
a7 integrin act = integrin-mediated muscular dystrophy alleviation activation; AID 624291; alpha7betagal myoblasts, beta-gal FDG fluorescence, 48 h; Potency, µM (series often up to 38.3 µM), inactives show at the top dose activation, actives largely listed as activators; 350,000 tested, 0.064% active;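 note: potency is the fitted concentration of half-maximal effect; 100% = response of the positive control SU9516; nearly all actives have a fitted effect of over 60% in size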
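Alpha7betagal+/- myoblasts (passage 13) were plated 16-24 hr, then exposed to compounds (1:260 dilution of DMSO stock) for 48 hours at 37C. After MPER lysis, β-galactosidase reporter activity was read as FDG fluorescence (ex 480/em 540) after 30 minutes.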
TCR act = activates T cell receptor signaling; AID 504894; primary human leukocytes, anti-CD3, IL-2 HTRF, 48 h; Potency, µM (highest dose often 9.22 µM), for the others: top-dose activation of IL-2 secretion, actives largely listed as activators; 330,000 tested, under 10 active; note: % of control where 0% means no effect
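48 hr co-incubation of compounds, a-CD3 beads and primary human leukocytes; IL-2 quantified homogeneously by HTRF with anti-IL-2 K and d2 conjugates.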
Eya2 inh = Eya2 (human) phosphatase inhibition | O00167 | recombinant Eya2, OMFP fluorescence dephosphorylation (OMFP is methylfluorescein phosphate) | Potency, µM (series often up to 76.9 µM), inactives show top-dose activity, negative = inhibition, usual class: inhibitors | 330,000 tested, 0.006% active; note: potency is the fitted concentration of half-maximal effect; % is set by controls: 0 for no effect and ±100 for the full control effect
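Eya2 protein (added as 0.2 uM solution) was preincubated with compound for 10 min at ambient temperature in 50 mM HEPES pH 7.5, 50 mM NaCl, 5 uM MgCl2, 0.05% BSA, 1 mM DTT. OMFP (added at 50 uM) then reacted 10 min; fluorescence read at 485/525 nm.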
TSHR antagonist = human thyrotropin receptor antagonism; TSHR-expressing cells, TSH-stimulated cAMP HTRF, 2 h; active compounds read low; activity change, negative = inhibition, % at 11.5 µM; 330,000 tested, 0.2% active;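 active = activity change below a set negative limit, meaning inhibition stronger than a set level, cut at about -70% in these data; inconclusive = activity change between two set negative limits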; note: % is set by controls: 0 for no effect and ±100 for the full control effect
Target sequence (P16473 whole entry, looked up): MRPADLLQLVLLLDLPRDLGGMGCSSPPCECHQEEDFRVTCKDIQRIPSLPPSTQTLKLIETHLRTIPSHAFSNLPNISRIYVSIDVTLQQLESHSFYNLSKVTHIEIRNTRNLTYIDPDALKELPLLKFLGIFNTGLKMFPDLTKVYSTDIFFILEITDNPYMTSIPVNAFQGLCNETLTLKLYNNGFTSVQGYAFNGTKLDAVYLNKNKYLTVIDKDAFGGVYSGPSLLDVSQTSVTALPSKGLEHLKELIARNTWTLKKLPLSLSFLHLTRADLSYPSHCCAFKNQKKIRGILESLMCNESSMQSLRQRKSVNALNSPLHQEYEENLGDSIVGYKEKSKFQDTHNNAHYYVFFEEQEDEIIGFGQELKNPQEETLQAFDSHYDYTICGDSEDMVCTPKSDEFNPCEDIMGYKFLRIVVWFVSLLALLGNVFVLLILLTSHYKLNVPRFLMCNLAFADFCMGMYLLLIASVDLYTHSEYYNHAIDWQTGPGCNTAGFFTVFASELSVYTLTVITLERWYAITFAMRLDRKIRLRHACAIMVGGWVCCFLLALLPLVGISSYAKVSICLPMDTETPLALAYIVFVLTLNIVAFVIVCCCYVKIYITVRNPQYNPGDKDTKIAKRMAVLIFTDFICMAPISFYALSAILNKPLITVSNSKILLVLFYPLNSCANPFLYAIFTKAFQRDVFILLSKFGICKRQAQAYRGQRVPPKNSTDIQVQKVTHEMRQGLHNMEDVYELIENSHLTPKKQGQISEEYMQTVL
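TSHR-expressing cells, 200/well, pre-treated with compound, then stimulated with EC80 TSH (4nM final) for 2 hours at 37 deg C. cAMP measured by competitive HTRF: anti-cAMP cryptate antibody in lysis buffer plus cAMP-d2, read after 30 minutes at room temperature.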
* = called active by the depositor; ? = inconclusive; nt = not tested or not shown; [ ] = dose if it differs, or a comment. Unless noted, calls come from the whole dose curve; as a rule, active = well fitted curve in the direction sought with a large enough effect; inconclusive = small, poorly fitted or top-dose-only effect, or another doubt; inactive = no such curve, though single readings can be large; an effect the other way counts as inactive or inconclusive.

SMILES	a7 integrin act	TCR act	Eya2 inh	TSHR antagonist
CN(C)C(=S)Nc1cccc(C(F)(F)F)c1	10µM*	0%	?	0
O=c1[nH]c(=O)n([C@H]2C[C@@H](O)[C@@H](CO)O2)cc1C=CBr	nt	nt	-5%	-6
CCN(CC)c1ccc(C(=O)OCC(=O)N2CCCC2)cc1	5%	-2%	?	-111*
CS(=O)(=O)c1ccc(Cl)c(NC(=O)CSc2nncn2-c2ccccc2)c1	13µM*	1%	-10%	5
Cc1nn(-c2ccccc2)c(Cl)c1/C=C1\SC(=S)NC1=O	-41%	1%	-3%	-79*
O=C(CC1CCCC1)Nc1ccc(Cl)c(S(=O)(=O)N2CCOCC2)c1	-36%	1%[46.1 µM]	-3%	-13
CCN(CC)S(=O)(=O)c1ccc2c(c1)N(CC(=O)NCCCN1CC(C)CC(C)C1)C(=O)CO2 (stereo not drawn)	-18%	3%	-20%	2
O=c1onc2cnc3ccccc3n12	nt	nt	3%	-8
Nc1ccn(Cc2cccc(Cl)c2)n1	-22%	4%	-9%	-4
CN(C(=O)CN1C(=O)S/C(=C\c2ccccc2Cl)C1=O)C1CCS(=O)(=O)C1 (stereo not drawn)	-44%	2%	13%	-7
N#Cc1c([N+](=O)[O-])cc([N+](=O)[O-])cc1S(=O)(=O)Cc1ccccc1	-57%	0%	5%	-81*
CCNC(=O)COC(=O)c1cc(-c2ccco2)nc2ccccc12	5.6µM*	0%	5%	-3
Nc1ccn(Cc2ccccc2F)n1	3%	-5%	-8%	-72*
O=[N+]([O-])c1c(Nc2cccc(O)c2)cc(Cl)c2nonc12	-68%	-26%	-7%	-98*
Cc1cccc(C)c1NC(=O)c1nc(S(=O)(=O)Cc2ccccc2)ncc1Cl	-74%	5%	-14%	?
COc1cc(CNC[C@H]2O[C@@H](n3ccc(N)nc3=O)[C@H](O)[C@@H]2O)ccc1OCc1ccc(C)cc1	3%	nt	nt	nt
Cc1c(Nc2cc(Cl)c3nonc3c2[N+](=O)[O-])c(=O)n(-c2ccccc2)n1C	-68%	-12%	-3%	-85*
CN(CC(=O)Nc1cccc(F)c1)C(=O)c1ccc(-c2ccc(Cl)cc2)o1	11µM*	1%	1%	-9
Cc1nn(-c2ccccc2)c(Cl)c1/C=C1\SC(=S)N(CCCCCC(=O)O)C1=O	0%	-2%	-1%	-19
CN(C(=O)CN1C(=O)/C(=C/c2ccccc2Cl)SC1=S)C1CCS(=O)(=O)C1 (stereo not drawn)	32%	3%	-15%	-126*
Cc1ccc(CN2C(=O)c3ccccc3Sc3ccc(C(=O)NCCCN4CCOCC4)cc32)cc1	-9%	1%	-12%	-138*
COc1ccc([C@H]2N[C@]3(CCCN(Cc4ccc(C)cc4)C3=O)[C@H]3C(=O)N(Cc4ccccc4)C(=O)[C@@H]23)cc1	14%	nt	nt	nt
Cc1ccc(CNC(=O)CCNC(=O)N2CCn3c2nc2ccccc23)cc1	-22%	-4%	11%	-111*
CN=c1scc(-c2ccc(OC)cc2)n1/N=C(\C)c1cccnc1	5µM*	-38%	-9%	-16
COc1ccc(Cl)cc1C(=O)Nc1ccc(NC(C)=O)cc1	-25%	-2%	-23%	6
SMILES	a7 integrin act	TCR act	Eya2 inh	TSHR antagonist
O=C(Nc1ccc(Cl)cc1)c1cc2c(cc1O)[nH]c1ccccc12	-19%	8%	-28%	-110*
Cc1ccc(C)c(NC(=O)CN(C)C(=O)c2ccc(-c3ccc(Cl)cc3)o2)c1	-32%	-2%	20%	2
O=C1c2ccccc2C(=O)N1CCCCSc1nnnn1-c1ccccc1	-14%	6%	3%	-72*
COc1ccc(OC)c(NC(=O)c2nc(S(=O)(=O)Cc3ccccc3)ncc2Cl)c1	-76%	-3%	6%	-93*
COc1cc(C2c3cc4c(cc3OC(C)(N3CCCC3)C2C)OCO4)cc(OC)c1OC (stereo not drawn)	5%	-3%	nt	nt
O=C1C=C(c2ccccc2Oc2ccccc2)C[C@@H](c2ccc(F)cc2)C1	-23%	nt	nt	nt
CC(=O)Oc1c(I)cc(I)cc1C(=O)Nc1ccc(Cl)cc1	-59%	nt	-5%	-106*
NS(=O)(=O)c1ccc(CNC(=O)CCS(=O)(=O)Cc2ccccc2)cc1	21%	-4%	5%	-79*
O=Cc1ccc(C(=O)OCC(=O)N2CCCC2)cc1	2.5µM*	-15%	-10%	-9
Cc1cccc2cc(/C=N/NC(=O)c3ccccc3O)c(Cl)nc12	10%	-4%[46.1 µM]	2%	-72*
Cc1cccc(CS(=O)(=O)c2ncc(Cl)c(C(=O)Nc3c(C)cccc3C)n2)c1	-64%	-3%	3%	?
Cc1ccc(NC(=O)C2CCCCC2C(=O)O)cc1C (stereo not drawn)	11µM*	-5%	-8%	-3
CN1CCN(C2=CC3=CC(=C(C#N)C#N)CCC3CC2)CC1 (stereo not drawn)	-152%	8%	?	-93*
CC1CC(C)CN(CCCNC(=O)CN2C(=O)COc3ccc(S(=O)(=O)N4CCOCC4)cc32)C1 (stereo not drawn)	-29%	-5%	-1%	-104*
CCCCN(CCCC)CCNC(=O)CN1C(=O)COc2ccc(S(=O)(=O)N3CCC(C)CC3)cc21	-4%	5%	-9%	-1
Cc1ccc(CNC(=O)CCCCCNC(=O)N2CCn3c2nc2ccccc23)cc1	28%	1%	-7%	-36
O=C(Nc1ccccc1N1CCOCC1)c1ccc(Cl)c(S(=O)(=O)NCc2ccco2)c1	-10%	1%	6%	-17
Cc1c(Nc2cc(N3CCOCC3)c3nonc3c2[N+](=O)[O-])c(=O)n(-c2ccccc2)n1C	nt	nt	2%	2
Cc1ccc(CCNC(=O)CN2C(=O)COc3ccc(S(=O)(=O)N4CCC(C)CC4)cc32)cc1	-5%	-3%	-11%	-136*
O=C1C2=C(C(=O)c3ccccc31)C1O[C@](CCCCN3C(=O)c4ccccc4C3=O)(Cc3c1ccc1ccccc31)O2	nt	nt	-5%[15.4 µM]	nt
COc1ccc(CNC(=O)COC(=O)c2cc(-c3ccco3)nc3ccccc23)cc1	nt	nt	9%	-7
CCOC(=O)C1CCCN(Cc2c(F)cccc2Cl)C1 (stereo not drawn)	2%	-2%	10%	3
O=C(Nc1ccccc1N1CCOCC1)c1ccc(S(=O)(=O)NCc2ccco2)cc1	0%	-2%	0%	-77*
O=C1OC(c2ccccc2)(c2ccc3cc(O)ccc3c2)c2ccccc21 (stereo not drawn)	-23%	10%	nt	nt
Cc1nc2ccc(NC(=O)c3cc([N+](=O)[O-])cc([N+](=O)[O-])c3Cl)cc2s1	-37%	0%[46.1 µM]	-1%	-76*
CCCC1NC(=O)c2cc3ccccc3cc2-n2c1nc1ccc(F)cc1c2=O (stereo not drawn)	5%	nt	nt	nt
CN(C)NC(=S)Nc1cccc(C(F)(F)F)c1	-6%	2%	12%	0
CN(Cc1ccco1)c1ncnc2ccc(-c3cccc(Cl)c3)cc12	nt	nt	8%	2
COc1ccc(NC(=O)c2nc(S(=O)(=O)Cc3cccc(C)c3)ncc2Cl)c(OC)c1	-2%	-7%	?	-80*
